The list is not random: actives were taken first. Their share in the collection is about 19%.
Shiga inhibitor: A qHTS for Small Molecule Inhibitors of Shiga Toxin; AID 2315, 2010; inhibition, % at 38.7 µM; Vero cells, Shiga toxin protein synthesis inhibition reporter; hit rate 9.2% among 290,000; in the data active = inhibition mostly above about 28%, no sharp cut-off; inactive = mostly below about 43%
Pf growth 48h: Primary qHTS for delayed death inhibitors of the malarial parasite plastid, 48 hour incubation | P. falciparum luciferase growth in erythrocytes, 48 h | Potency, µM (doses to about 28.7 µM), actives largely listed as inhibitors | hit rate 5.9% among 310,000
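In quantitative HTS format, infected erythrocytes bearing luciferase-reporter parasites were treated for a single generation at 37 C. Luminescence after adding detection reagent served as the growth measure.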
AMA1 RON2 block: qHTS for Inhibitors of AMA1-RON; Towards Development of Antimalarial Drug Lead: Primary Screen | Plasmodium falciparum AMA1 (3D7) - RON2 peptide interaction | Potency, µM (doses to about 58.2 µM), hits mostly inhibitors | AlphaScreen AMA1-biotinylated RON2 peptide binding | hit rate 0.2% among 360,000 | AID 720542, 2013; note: nearly all actives have a fitted effect of over 45% in size
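AMA1 (3D7) with his tag at 25 nM final met compounds first, then biotinylated RON2 peptide at 25 nM; detection used donor plus acceptor beads, 10 µg/mL apiece, read by AlphaScreen after 30 min at room temperature.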
Pf growth 96h: Primary qHTS for delayed death inhibitors of the malarial parasite plastid, 96 hour incubation; hit rate 6.9% among 320,000; Potency, µM (highest dose often 28.7 µM), usual class: inhibitors; AID 504834, 2011; P. falciparum luciferase reporter growth, 96 h
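96 h incubation, 37 C, 5% CO2, of luciferase-reporter P. falciparum-infected RBCs (2% hematocrit, 0.05% parasitemia final) with test compounds; endpoint luminescence.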
SARS PLpro yeast: qHTS of Yeast-based Assay for SARS-CoV PLP | S. cerevisiae expressing SARS-CoV PLpro, growth rescue | Potency, µM (titrated, usually from 32.9 µM), hits mostly activators | hit rate 0.19% among 330,000; calls by dose curve; note: nearly all actives have a fitted effect of over 55% in size
CHX counter: Cycloheximide Counterscreen for Small Molecule Inhibitors of Shiga Toxin | hit rate 12% among 300,000 | AID 2314, 2010 | cell reporter, cycloheximide protein synthesis inhibition counterscreen | max response, %; in the data active = max response mostly above about 13%, no sharp cut-off; inactive = mostly below about 14%; note: read at 38.3 µM for the half of the compounds with a filed dose
Numbers stand for hits; [ ] = another dose, or the depositor's remark. Unless noted, calls come from the whole dose curve; as a rule, active = well fitted curve in the direction sought with a large enough effect; inconclusive = small, poorly fitted or top-dose-only effect, or another doubt; inactive = no such curve, though single readings can be large; an effect the other way counts as inactive or inconclusive.

Results for CN1CCC(CO)(Cc2ccccc2)CC1 ?
Shiga inhibitor: inactive; Pf growth 48h: inactive; AMA1 RON2 block: inactive; Pf growth 96h: 3.7µM; SARS PLpro yeast: inactive; CHX counter: inactive

What do the screens show for `CCCc1nc2ccccc2n1CCOC`?
Shiga inhibitor: inactive; AMA1 RON2 block: inactive; Pf growth 96h: inactive; SARS PLpro yeast: inactive; CHX counter: inactive

What do the screens show for `Cc1ccc(C)c(NC(=O)c2ccc(S(=O)(=O)C(F)F)cc2)c1`?
Shiga inhibitor: inactive; Pf growth 48h: inactive; AMA1 RON2 block: inactive; Pf growth 96h: inactive; SARS PLpro yeast: inactive; CHX counter: inactive

What do the screens show for `O=C(c1ccccc1)c1cnc(Nc2ccc(Cl)c(Cl)c2)s1`?
Shiga inhibitor: inactive; Pf growth 48h: inactive; AMA1 RON2 block: inactive; Pf growth 96h: inactive; SARS PLpro yeast: inactive; CHX counter: inactive

How did O=C(Cc1ccc(S(=O)(=O)N2CCOCC2)s1)Nc1ccccc1N1CCCC1 do in these assays?
Shiga inhibitor: inactive; Pf growth 48h: inactive; AMA1 RON2 block: inactive; Pf growth 96h: inconclusive; SARS PLpro yeast: inactive; CHX counter: inactive

What do the screens show for `C/C(=N\NC(=S)Nc1cccc(C)c1)c1ccccc1`?
Shiga inhibitor: inactive; Pf growth 48h: inconclusive; AMA1 RON2 block: inactive; Pf growth 96h: 5.2µM; SARS PLpro yeast: inconclusive; CHX counter: inactive

Results for COc1ccc(-c2cc3c(=O)n(CC(=O)NCCCc4ccccc4)ncn3n2)cc1 ?
Shiga inhibitor: 26; Pf growth 48h: inactive; AMA1 RON2 block: inactive; Pf growth 96h: inconclusive; SARS PLpro yeast: inactive; CHX counter: 16

What do the screens show for `O=C(NC12CC3CC(CC(C3)C1)C2)C1CCCN1C(=O)Nc1ccccc1` (centres undefined)?
Shiga inhibitor: inactive; Pf growth 48h: inactive; AMA1 RON2 block: inactive; Pf growth 96h: inactive; SARS PLpro yeast: inactive; CHX counter: inactive

Results for CCCC(=O)c1ccc(N2CCOCC2)c(F)c1 ?
Shiga inhibitor: 68; Pf growth 48h: inactive; AMA1 RON2 block: inactive; Pf growth 96h: inactive; SARS PLpro yeast: inactive; CHX counter: 38

Results for COc1ccc(NS(=O)(=O)c2cc(C(=O)N3CCC3)ccc2C)cc1 ?
Pf growth 48h: inconclusive; AMA1 RON2 block: inactive; Pf growth 96h: inactive; SARS PLpro yeast: inactive

Results for COc1ccccc1Oc1ncnc2c1cnn2-c1ccccc1 ?
Shiga inhibitor: 117; Pf growth 48h: inactive; AMA1 RON2 block: inactive; Pf growth 96h: inactive; SARS PLpro yeast: inactive; CHX counter: 43

Results for O=C(NC1CC1)C(=O)c1c[nH]c2ccccc12 ?
Shiga inhibitor: 100; Pf growth 48h: inactive; AMA1 RON2 block: inactive; Pf growth 96h: inactive; SARS PLpro yeast: inactive; CHX counter: 19

How did CC(=O)O[C@@H]1[C@H]2[C@@H](C[C@@H](C)[C@@H]3CCC(=O)[C@@]13C)OC(=O)[C@@H]2C do in these assays?
Shiga inhibitor: inactive; Pf growth 48h: inactive; AMA1 RON2 block: inactive; Pf growth 96h: inactive; SARS PLpro yeast: inactive; CHX counter: 18

Results for O=C(Nc1ccc(S(=O)(=O)N2CCCCCC2)cc1)c1[nH]ncc1[N+](=O)[O-] ?
Shiga inhibitor: 56; Pf growth 48h: inconclusive; Pf growth 96h: inconclusive; SARS PLpro yeast: inactive; CHX counter: 28

What do the screens show for `O=C(O)c1ccc(C(=O)Nc2ccc(F)cc2)cc1`?
Pf growth 48h: inactive; AMA1 RON2 block: inactive; Pf growth 96h: inactive; SARS PLpro yeast: inactive

Results for O=[N+]([O-])c1ccc(Nc2nc(NCCO)nc(N3CCCC3)n2)cc1 ?
Shiga inhibitor: inactive; Pf growth 48h: inconclusive; AMA1 RON2 block: inactive; Pf growth 96h: inactive[5.75 µM]; SARS PLpro yeast: inactive; CHX counter: inactive

Results for CCN1CCCC1CNC(=O)c1cc(COc2ccc(C)c(C)c2)on1 (centres undefined) ?
Shiga inhibitor: 53.0; Pf growth 48h: inactive; AMA1 RON2 block: inactive; Pf growth 96h: 13.1µM; SARS PLpro yeast: inactive; CHX counter: 32.4

What do the screens show for `N[C@H](Cc1c[nH]c2ccccc12)C(=O)O`?
Pf growth 48h: inactive; Pf growth 96h: 1.5µM

What do the screens show for `C/C(CCC(=O)OC[C@H]1O[C@H](C#Cc2ccccc2)C=C[C@@H]1Oc1ccc(C)cc1)=N\O[C@@H](C)CN1CCCCc2nc(C)c(C)cc21`?
Shiga inhibitor: inactive; Pf growth 48h: 14.7µM; Pf growth 96h: 4.15µM; SARS PLpro yeast: inactive; CHX counter: inactive

Results for COC(=O)Cn1cnc2c(cnn2-c2ccccc2)c1=O ?
Shiga inhibitor: inactive; Pf growth 48h: inactive; AMA1 RON2 block: inactive; Pf growth 96h: inconclusive; SARS PLpro yeast: inactive; CHX counter: 15.7
